# Results taken from PubChem BioAssay AID743279 (National Center for Advancing Translational Sciences (NCATS), 2014).
# Hit rate of the full screen: of about 360,000 compounds, about 17,000 (4.7%) were called active. Inconclusive results (about 5%) are left out. No stated cut-off is given here; in the data, active means activity change below about -50%; inconclusive means mostly about -30% to -49%; inactive means weaker than that. Only a selection was taken, and actives are over-represented in it overall.
# Assay: qHTS for Inhibitors of Inflammasome Signaling: IL-1-beta AlphaLISA Primary Screen
# Conditions: THP-1 LPS/ATP IL-1B secretion, 16 h; at 57.5 µM, stronger effect = lower value
# Description: Inflammasomes are a set of intracellular multi-protein complexes that enable autocatalytic activation of inflammatory caspases and drive the innate immune response to counter harmful agents. […] A qHTS assay, based on AlphaLISA technology, was developed to screen the Molecular Libraries Small Molecule Repository (MLSMR) to look for novel inflammasome inhibitors. The assay detects IL-1B using AlphaLISA anti-IL-1B acceptor and donor beads. A decreased emission signal, indicating reduced IL-1B secretion, is the desired outcome for this assay. NIH Chemical Genomics Center [NCGC] NIH Molecular Libraries Probe Centers Network [MLPCN] MLPCN Grant: MH095513 Assay Provider: Shyam Biswal Ph.D., Johns Hopkins University Immunity. 2012 Jul 27;37(1):85-95. PMID: 22819042 [2] Curr Pharm Des. 2012;18(16):2320-8. PMID: 22390695
# Three microliters containing 3000 THP-1 cells were dispensed into the wells of solid, white, tissue culture treated Greiner 1,536-well plates. Library compounds and positive control, Glyburide, were pin-transferred (23 nL) by a Kalypsys pin-tool equipped with a 1,536-pin array, resulting in final compound concentration ranges of 2.5 nM to 57.5 uM. After 1 hr of cell culture incubation (37 °C, 5% CO2), 1 microL of 1 microg/mL lipopolysaccharide (250 ng/mL, final) and 5 mM ATP (1.25 mM, final) were added to stimulate the cells. After 16 hr of cell culture incubation with the compounds, 1.5 uL of anti-IL-1B acceptor beads (6 ug/mL, final) and biotinylated antibody (0.6 nM, final) were added to the plate, followed by a 1 hr incubation at ambient temperature. To detect the secreted IL-1B, 1.5 uL of AlphaLISA SA-Donor beads (24 ug/mL, final) were added, followed by 30 min of incubation in the dark at ambient temperature. The AlphaLISA signal was read by a PerkinElmer EnVision plate reader with an ultrasensitive luminescence detector and 1536 Plate HTS AlphaScreen aperture (excitation of 680nm and emission of 615nm).
# On the % scale 0 is the no-effect control and ±100 the full control effect.
row,SMILES,activity change
1,CCOC(=O)COn1c(=O)c(-c2ccc(OCC)cc2)[n+]([O-])c2ccccc21,4.15% (inactive)
2,COc1ccc2nc(N3C(=O)C(O)=C(C(=O)c4ccco4)C3c3ccco3)sc2c1 (stereo unspecified),23.2% (inactive)
3,Cc1ccccc1N1CCN(C(=O)c2cccnc2)CC1,-6.96% (inactive)
4,CSc1ccc(CNC(=O)C2(C)CCCN2C)cc1 (stereo unspecified),-5.74% (inactive)
5,COc1ccc(N2CCC(CNC(=S)Nc3c(C)cccc3C)C2)cc1 (stereo unspecified),-82.6% (active)
6,C/C(=N\Nc1ccc(Cl)nn1)c1ccccc1O,-63.2% (active)
7,C[C@@H]1CN([C@H](C)CO)C(=O)CCCn2cc(nn2)CO[C@H]1CN(C)S(=O)(=O)c1ccc(Oc2ccccc2)nc1,17.8% (inactive)
8,CC(=O)Nc1cccc(NC(=O)c2ccc3c(c2)CCN3S(C)(=O)=O)c1,-15.8% (inactive)
9,O=C(COC(=O)c1cncc(Br)c1)Nc1ccc(S(=O)(=O)N2CCOCC2)cc1,-5.39% (inactive)
10,CC1=C(C(=O)N2CCOCC2)CC(CC(=O)NCC2CCCCC2)C(=O)N1Cc1ccc(F)cc1 (stereo unspecified),3.54% (inactive)
11,COc1ccc(C2N=C(N)N=C(N)N2c2ccccc2)cc1OC (stereo unspecified),-16.9% (inactive)
12,COc1ccc2c(c1)c(=Cc1ccc(N(C)C)cc1)c1cc(-c3ccccc3)[n+](C)n12,-118% (active)
13,O=c1[nH]c(NCCO)nnc1Cc1ccc(Cl)cc1,-0.873% (inactive)
14,COC(=O)c1ccc(NC(=O)C23CC4CC(C2)CC(n2cnc(Cl)n2)(C4)C3)cc1,54.6% (inactive)
15,CC(C)(C)CC(=O)Nc1nc(C(N)Cc2ccc(C(F)(F)F)cc2)cs1 (stereo unspecified),-83.8% (active)
16,CC1(C(=O)NCc2ccccc2)CSCC(=O)N1CCCN1CCOCC1 (stereo unspecified),16.7% (inactive)
17,Cc1nn(CCOc2ccccc2)c(=O)n1-c1ccccc1F,-5.73% (inactive)
18,CCOCCCn1c(NN)nc2ccccc2c1=O,-13.8% (inactive)
19,CCNC(=O)c1ccc(OCC(=O)Nc2ccc(F)cc2)c(OC)c1,-5.56% (inactive)
20,Cc1cccc2[nH]c(CN(C)C(=O)C3CCC(=O)N(CCc4ccccc4)C3)nc12 (stereo unspecified),0% (inactive)
21,CC1(C(=O)Nc2cccc(Oc3ccccc3)c2)CCN1Cc1ccccc1Cl (stereo unspecified),-0.171% (inactive)

row,SMILES,activity change
1,CCN(C(=O)CSc1ncnc2c1cnn2-c1ccccc1)C1CCS(=O)(=O)C1 (stereo unspecified),-60.6% (active)
2,O=C(CSc1cccc[n+]1[O-])c1ccc(-c2ccccc2)cc1,31.4% (inactive)
3,COC(=O)Cc1ccc(OC2(C)CCN(Cc3ccc4c(c3)OCCO4)C2)cc1 (stereo unspecified),12.5% (inactive)
4,O=C(NCCc1ccc(Cl)cc1)c1cccc(N2CCCC2=O)c1,-5.88% (inactive)
5,NC(=O)C1(Nc2ccc(-c3ccccc3)cc2)CCCC1,3.69% (inactive)
6,NC(=O)c1ccc(NC(=O)COC(=O)c2c3c(nc4ccccc24)/C(=C\c2ccc4c(c2)OCO4)CCC3)cc1,-3.47% (inactive)
7,O=C(/C=C/c1cccc(C(F)(F)F)c1)N1CCN(c2ccccn2)CC1,-95.2% (active)
8,CN(CC(=O)NCC(c1ccccc1)N1CCCC1)S(=O)(=O)c1ccc(Cl)cc1 (stereo unspecified),-22.9% (inactive)
9,O=C(NCCCO)c1cc2c([nH]c3ccccc32)c(-c2ccc(F)cc2)n1,-65.7% (active)
10,CNc1cncc(-c2cccc(C(=O)N3CCOCC3)c2)n1,-12.2% (inactive)
11,O[C@H]1CN(Cc2cccs2)[C@@H](c2ccc(Cl)cc2)C[C@@H]1n1cc(C2CC2)nn1,30.3% (inactive)
12,O=C(/C=C/c1c(F)cccc1Cl)Nc1nn[nH]n1,19.3% (inactive)
13,CCCSC(=S)NC1CCS(=O)(=O)C1 (stereo unspecified),-105% (active)
14,COc1ccc(C(O)c2nc(-c3ccc(OC)nc3)cs2)cc1 (stereo unspecified),36.7% (inactive)
15,CCN(C(=O)COC(=O)c1ccccc1O)c1cccc2ccccc12,-54.8% (active)
16,COc1ccc(-c2nc3cc(C)ccn3c2NC2CCCCC2)cc1SC1CCCCC1,-85% (active)
17,FC(F)(F)c1cccc(NC(=S)Nc2cccc(Cl)c2)c1,-14.7% (inactive)
18,COc1ccc(CCN=C2SCC(=O)N2Cc2ccccc2)cc1OC,-10.8% (inactive)
19,O=C1CCN(CCCc2ccccc2)CCN1CCO,-16.8% (inactive)
20,CN(C(=O)c1cccc(NC(=O)Cc2ccc(NC(=O)C3CCCN(C(=O)C4CCCC4)C3)cc2)c1)C1CCC1 (stereo unspecified),-10.6% (inactive)
21,Cc1cc2cc3c(cc2nc1SCC(=O)Nc1c(C)cccc1C)CCC3,13% (inactive)

row,SMILES,activity change
1,COCCNC(=O)C1C(=O)Nc2ccccc2C(=O)N1c1ccc2c(c1)OCCO2 (stereo unspecified),23.8% (inactive)
2,CC(C)=C1SC(N2CCN(c3ccc(C)c(Cl)c3)CC2)=NC1=O,25.2% (inactive)
3,Cc1ccn(CC(=O)NC2CCCN(Cc3ccccc3F)C2)n1 (stereo unspecified),-22.3% (inactive)
4,COc1ccc(NC(=O)N(C)C[C@H]2Oc3ncc(C#C[C@@H](C)O)cc3C(=O)N([C@H](C)CO)C[C@H]2C)cc1,-13.1% (inactive)
5,Cc1cccn2c(=O)c3cc(C(=O)NC4CCCCC4)sc3nc12,-16.1% (inactive)
6,CC1=C(C(=O)N(C(C)C)C(C)C)CC(CC(=O)NCCCCc2ccccc2)C(=O)N1CCC1=CCCCC1 (stereo unspecified),-59% (active)
7,Cc1ccccc1-c1csc(C(O)c2cccc(Cl)c2)n1 (stereo unspecified),-11.7% (inactive)
8,CC(C)CCNC(=O)c1[nH]c(C(F)(F)F)nc1-c1ccccc1,28.5% (inactive)
9,O=C(COC(=O)COc1ccccc1F)Nc1cccc(S(=O)(=O)N2CCCCC2)c1,-4.52% (inactive)
10,C/C(=N\N(C)C)c1ccc(OCCOc2ccc([N+](=O)[O-])cc2)cc1,-52.7% (active)
11,CCC(C)CN1C(=O)CN(S(C)(=O)=O)CC1(C)C(=O)Nc1ccc2c(c1)OCCO2 (stereo unspecified),-19.9% (inactive)
12,CN(C)c1ccc(/C=N/NC(=O)C(O)c2ccc(Br)cc2)cc1 (stereo unspecified),-3.94% (inactive)
13,CCOc1cc(/C=N/NC(=O)CN2CCCCC2)ccc1O,2.69% (inactive)
14,O=C1CCNCCN1[C@H](CO)Cc1ccccc1,17.5% (inactive)
15,COC(=O)c1ccc(NC(=O)c2ccccc2NS(=O)(=O)c2ccccc2)cc1,-61.7% (active)
16,COc1ccc(CN2C(=O)C(CC(=O)NCCN3CCOCC3)CC(C(=O)N(C(C)C)C(C)C)=C2C)cc1 (stereo unspecified),15.9% (inactive)
17,O=C(CN1CCN(c2ncc(C(F)(F)F)cc2Cl)CC1)Nc1ccc2c(c1)OCO2,-50.6% (active)
18,O=C1c2ccccc2C(=O)C1C(=O)C1CC1,8.56% (inactive)
19,CCc1nc2c(OCC(N)=O)cccn2c1N(C)C(=O)c1ccc(OC)cc1,3.49% (inactive)
